Assay results from PMC4336329 (PLoS ONE, 2015).
Screen size: about 310,000 compounds; about 14,000 (4.5%) showed an effect of 50% or more. Effects have a minus sign here. The list comes from a sample in which strong results are over-represented; it also holds similar structures and randomly drawn compounds.

Each compound was assayed against human ether-à-go-go-related gene (hERG) potassium channel (human, UniProt Q12809) (assay: primary screen, population patch clamp on CHO cells stably expressing hERG; higher = less effect of the substance).
human ether-à-go-go-related gene (hERG) potassium channel, sequence (Q12809 whole entry, looked up): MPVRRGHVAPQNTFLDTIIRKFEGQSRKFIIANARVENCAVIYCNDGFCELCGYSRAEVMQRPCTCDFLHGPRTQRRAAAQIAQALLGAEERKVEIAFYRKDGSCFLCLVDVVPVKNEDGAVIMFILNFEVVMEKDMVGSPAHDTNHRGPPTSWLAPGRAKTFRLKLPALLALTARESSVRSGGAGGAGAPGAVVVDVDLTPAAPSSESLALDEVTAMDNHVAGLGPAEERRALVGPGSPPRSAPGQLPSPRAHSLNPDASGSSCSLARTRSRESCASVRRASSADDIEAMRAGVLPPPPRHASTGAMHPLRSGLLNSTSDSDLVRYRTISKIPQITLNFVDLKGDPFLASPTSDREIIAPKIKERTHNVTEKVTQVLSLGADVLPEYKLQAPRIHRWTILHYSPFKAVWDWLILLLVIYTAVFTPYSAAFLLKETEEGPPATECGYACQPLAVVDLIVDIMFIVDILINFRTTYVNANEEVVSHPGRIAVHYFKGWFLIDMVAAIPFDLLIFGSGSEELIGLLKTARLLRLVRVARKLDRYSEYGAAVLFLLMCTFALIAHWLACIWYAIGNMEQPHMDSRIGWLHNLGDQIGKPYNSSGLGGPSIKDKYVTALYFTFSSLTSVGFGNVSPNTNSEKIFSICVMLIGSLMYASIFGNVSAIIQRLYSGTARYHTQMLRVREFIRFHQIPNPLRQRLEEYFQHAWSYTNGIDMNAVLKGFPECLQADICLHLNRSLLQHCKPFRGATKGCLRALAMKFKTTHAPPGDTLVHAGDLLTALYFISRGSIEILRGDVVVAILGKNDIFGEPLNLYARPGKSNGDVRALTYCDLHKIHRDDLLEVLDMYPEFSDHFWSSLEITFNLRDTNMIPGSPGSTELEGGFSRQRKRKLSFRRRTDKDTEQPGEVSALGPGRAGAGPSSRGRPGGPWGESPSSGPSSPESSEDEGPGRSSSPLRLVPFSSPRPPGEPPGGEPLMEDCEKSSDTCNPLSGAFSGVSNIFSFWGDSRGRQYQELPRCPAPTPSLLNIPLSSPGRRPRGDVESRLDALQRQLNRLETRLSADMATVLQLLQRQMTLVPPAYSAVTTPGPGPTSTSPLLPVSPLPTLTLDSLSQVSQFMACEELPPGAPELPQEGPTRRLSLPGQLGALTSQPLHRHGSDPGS
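Further: peak tail current of the secondary pulse compared with the same well before compound.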

SMILES	hERG current change (%, negative = inhibition) at 10uM
COc1ccccc1C(=O)Nc1nc(N)n(-c2ccccc2)n1	13.8%
CCOC(=O)c1cc(-c2nnc(SCC(=O)Nc3ccc(F)cc3)o2)c(C)nc1C	7.9%
CCOC(=O)N1CCC(NC(=O)c2cc(C(=O)NC3CCCC3)ccc2CO)CC1	12.9%
CC(C)(C)CC(C)(C)NCC(O)COCCOc1ccc(Br)cc1.Cl (stereo not shown)	-32.8%
CC(C)c1ccc(/C=C2\SC(=S)N(CCC(=O)N3CCCCC3CCO)C2=O)cc1 (stereo not shown)	20.3%
O=C(C1CCN(c2nc(-c3ccccc3)nc3c2CCC3)CC1)N1CCCC1	-35.8%
COc1cc(Br)c(-c2sc(Nc3ccccc3)n[n+]2-c2ccc(F)cc2)cc1OC.[Cl-]	-37.1%
Cc1ccc(OP(=O)(O)Oc2ccc(C)cc2)cc1	2.09%
C=CCN(CC(=O)NCc1ccc(F)cc1)C(=O)c1csnn1	-18.2%
O=C1CC2(CCN(C(=O)C(=O)c3c[nH]c4ccccc34)CC2)Oc2ccccc21	-55.3%
CC(C(=O)Nc1ccc(Br)cc1C(=O)c1ccccc1)N1CCCCC1 (stereo not shown)	-24.8%
CCOc1cnc(-c2c(-c3ccccc3Cl)noc2C)o1	-3.56%
O=[N+]([O-])c1ccc(C(=S)N2CCC(Cc3ccccc3)CC2)cc1	-32.4%
O=C(Nc1ccc(NC(=O)C2CC2)nc1)c1cccs1	14%
COC(=O)C1=C(C)N=C2SCCC(=O)N2C1/C=C/c1ccccc1 (stereo not shown)	-16.8%
C=CCN(C(=O)C1CC(=O)N(C2CCCC2)C1)c1nc(-c2ccc(S(C)(=O)=O)cc2)cs1 (stereo not shown)	-47.1%
Cc1ccc(N2C(=O)C(NC(=O)c3ccccc3F)(C(F)(F)F)C3=C2CC(C)(C)CC3=O)cc1 (stereo not shown)	6.43%
Cc1ccc(CNc2ccc3c(c2)nc(C)n3C)cc1	-21.9%
Cc1nn(Cc2nnc(SCC(=O)Nc3ccc(Cl)cc3)n2C)c(C)c1[N+](=O)[O-]	-22.9%
Cc1ccc([N+](=O)[O-])cc1NC(=O)c1cccs1	18.4%
CCOc1ccc2[nH]c3c(NCCC(C)C)ncnc3c2c1	7.2%
COc1ccc(C2=Nn3c(nnc3-c3ccccc3)SC2)cc1OC	7.08%

SMILES	hERG current change (%, negative = inhibition) at 10uM
CCc1ccc(-c2cc(C(=O)NCc3ccco3)c3ccccc3n2)s1	-9.4%
O=S(=O)(c1ccc(N2CCOCC2)cc1)N1CCOCC1	-5.96%
COc1ccc(S(=O)(=O)N2CCOCC2)cc1NC(=O)CSc1ccc(F)cc1	-42.6%
COC(=O)CCC(=O)OC1(C)C(=O)C2=CN(CCCOC(C)C)C(c3ccc(OC)cc3)=CC2=C(Br)C1=O (stereo not shown)	-22.7%
O=C(C1CCCN(S(=O)(=O)c2ccc(Cl)cc2)C1)N(Cc1cccs1)C1CC1 (stereo not shown)	-63%
CC(C)N(C(=O)Cn1c(SCC(=O)Nc2nccs2)nc2ccccc21)C(C)C	12.6%
CC(Sc1ncn[nH]1)C(=O)Nc1ccc(Cl)cn1 (stereo not shown)	2.06%
O=C1CSC(c2cccnc2)N1c1ccccc1 (stereo not shown)	13%
CCCNC(=O)C1(CC2CC(c3ccccc3)=NO2)CCN(C(=O)C2CCCC2)CC1 (stereo not shown)	-41.8%
N/C(=N\OC(=O)CCc1ccccc1)c1cccc(Br)c1	1.33%
O=C(Nc1cccc(C(F)(F)F)c1)c1cc(S(=O)(=O)N2CCCCC2)ccc1N1CCOCC1	-8.02%
O=c1[nH]c(/C=C\c2cccs2)nc(O)c1[N+](=O)[O-]	-4.76%
Cc1ccc(S(=O)(=O)/C(C#N)=C/c2c(N3CCC(C(N)=O)CC3)nc3c(C)cccn3c2=O)cc1	-71.4%
C=CCn1c2ccccc2c(=O)c2cc(C#Cc3ccccn3)ccc21	-0.113%
Cc1ccn2c(NC3CCCC3)c(-c3ccncc3)nc2c1	-10.2%
O=C(CN1C(=O)C2CC=CCC2C1=O)Nc1ccc(OC(F)(F)F)cc1 (stereo not shown)	-14.2%
COc1cc(C)c(CN2CCN(CC(=O)Nc3ccccc3C(=O)NC3CC3)CC2)cc1OC	-80.1%
O=C(O)c1ccc(NS(=O)(=O)c2ccc3c(c2)OCCCO3)cc1	4.23%
c1ccc(Cn2nnnc2C(c2cccnc2)N2CCN(C3CCCCC3)CC2)cc1 (stereo not shown)	-24.9%
CN1CCN(C(=O)CCN2C(=O)c3ccccc3C2=O)CC1	14.7%
CC1CC(=S)Nc2ccccc2S1 (stereo not shown)	11.1%
CCOc1ccccc1-c1nc(CN2CCC(C(=O)N3CCOCC3)CC2)c(C)o1	-5.13%

SMILES	hERG current change (%, negative = inhibition) at 10uM
CC(C)Cc1cc(CN2CCC(CO)(Cc3cccc(C(F)(F)F)c3)CC2)[nH]n1	-78%
CCN(CC(=O)NCc1ccc(Cl)cc1)C(=O)C(C)Sc1ccccc1 (stereo not shown)	-33.8%
CCCC[n+]1c(-c2ccc(Cl)cc2Cl)csc1Nc1ccccc1.[Cl-]	-6.7%
O=C(CSc1c2c(nc3cc(Cl)ccc13)CCCC2)NCCN1CCOCC1	3.58%
Cl.c1ccc2c(N3CCNCC3)cccc2c1	10.9%
O=C(Nc1ccccc1)c1nccn1Cc1ccc(F)cc1	-10.9%
COC(=O)CSc1nnc(-c2ccco2)n1-c1ccc(C)cc1	-24.2%
CCOC(=O)c1cnc2c(C)cc(C)cc2c1NCCCN1CCOCC1	-59.7%
c1ccc(CCc2nn3c(-c4ccncc4)nnc3s2)cc1	-53.9%
CCOc1ccc(CN2CCC(n3nccc3NC(=O)c3ccccc3OC)CC2)cc1	-82.8%
CN(CC(O)COc1ccc(OCC(O)CN(C)C2CCCCC2)cc1)C1CCCCC1 (stereo not shown)	8.06%
NC(=O)C1CCCN(CC(O)COCc2ccc(Cl)cc2)C1.O=C(O)C(=O)O (stereo not shown)	-8.86%
C[N+](C)(CC#Cc1ccccc1)CC(=O)c1ccc(Cl)cc1	-28.3%
CC1=C(C(=O)OC2CCC(C)CC2)C(c2ccc(O)c([N+](=O)[O-])c2)NC(=O)N1 (stereo not shown)	-0.635%
CN(C)/C=N/c1cnc(C(=O)c2ccc(Cl)cc2)n1C	5.58%
Br.CCCCCCCC1CC(CSC(=N)N)OC1=O (stereo not shown)	-44.2%
Cc1cccn2c(=O)c(/C=C(\C#N)C(=O)NCc3ccco3)c(N3CCOCC3)nc12	-50.9%
COc1ccc(C2C(C(=O)N3CCC4(CC3)OCCO4)CC(=O)N2c2ccc(OC)cc2)cc1 (stereo not shown)	-6.88%
Cc1ccc(C(CNC(=O)C(=O)Nc2ccc3c(c2)OCCO3)N2CCN(C)CC2)cc1 (stereo not shown)	-55.5%
O=C(CSc1nc2ccccc2c(=O)n1CC1CCCO1)N1CCN(c2ccccc2)CC1 (stereo not shown)	-73.4%
CCOc1ccc(NC(=O)C2CCCN(c3c(CC)c(C)nc4ncnn34)C2)cc1 (stereo not shown)	-65.8%
CCN(CC)S(=O)(=O)c1cc(OC)c(C)cc1C	-5.58%

SMILES	hERG current change (%, negative = inhibition) at 10uM
COc1ccc(NC(=O)C(=O)NCCN2CCN(C(=O)c3cccc(Br)c3)CC2)cc1	-31%
CCCCCNc1nc(NCCCO)c(C#N)c2c1CN(C)CC2	-75.2%
Cc1ccc(-n2ncc3ccccc3c2=O)cc1Cl	-3.72%
CCOC(=O)N1CCN(C(=O)COc2cccc3c2CCN(CC)C3=O)CC1	6.35%
CC(C)=CCN1CCN(CCCn2cccn2)CC1CCO (stereo not shown)	-11.8%
Cn1ncc(Cl)c1C(=O)Nc1cc(C(F)(F)F)ccc1F	29.5%
Cc1ccc2[nH]c3nc(SCCN4CCOCC4)nnc3c2c1	8.91%
CCCOC(=O)C1=C(C)NC2=C(C(=O)C(C(=O)OC)C(C)C2)C1c1ccc(N(CC)CC)cc1 (stereo not shown)	-5.21%
O=c1cc(CSc2nnc(COc3cccc4ccccc34)o2)c2ccccc2[nH]1	22.2%
CCN1CCN(C(=S)Nc2sc(C)c(-c3ccccc3)c2C(=O)OC)CC1	15.3%
O=C(/C=C/c1ccc2c(c1)OCO2)Nc1cc(S(=O)(=O)N2CCOCC2)ccc1N1CCOCC1	-55.9%
O=C(CC1SC(N2CCCCC2)=NC1=O)Nc1cccc(C(F)(F)F)c1 (stereo not shown)	12.3%
CCOC(=O)CN1C(=O)C(O)=C(C(C)=O)C1c1ccccc1 (stereo not shown)	11.3%
COc1ccc(CCNC(=O)CCS(=O)(=O)c2ccc3c(c2)NC(=O)CO3)cc1OC	14.5%
COc1ccc(S(=O)(=O)N2CCCN(CCC(=O)Nc3cccc(C(F)(F)F)c3)CC2)cc1	-69.6%
Cc1cccc(OCCn2c(NC(=O)c3ccco3)nc3ccccc32)c1	12.5%
N#C/C(=C/c1ccc(O)cc1)C(=O)NCc1ccc(Cl)cc1	23.1%
C/C(=N\NC(N)=O)c1ccc(Cl)cc1	6.12%
COCCNS(=O)(=O)c1ccc(SC)cc1	10.2%
Cc1sc(NC(=O)CN(Cc2ccccc2)C(=O)C(C)C)c(C(N)=O)c1C	-0.293%
C/C(N)=C(/C#N)C(=O)COC(=O)c1ccccc1O	-0.192%
CCOc1cc(-c2nc3ccccn3c2NCC2CCCO2)ccc1O (stereo not shown)	-64.7%
